Results on 24 molecules are retold here after PubChem BioAssay (EPA / NIEHS).

Structures are written as SMILES. Results filed as inconclusive are left out. Active and inactive are the calls of the source. Rule for the calls, unless noted: active = hit-call score of the fitted dose curve at least 0.9, where 1 is the maximum; inactive = score below 0.9.

A short description of test [1]: CCTE_Shafer_MEA_dev_firing_rate_mean: CCTE's Neural Network Formation Assay for Mean Firing Rate, Shafer Lab (AID 2284031). The method in brief: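 Extracellular spike frequency, AUC over DIV 5–12 recordings, in rat cortical neuron MEA cultures dosed from plating; loss direction vs DMSO.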
Test [2] in a line: CCTE_Shafer_MEA_dev_per_burst_spike_percent: CCTE's Neural Network Formation Assay for Percent of Spikes in a Burst, Shafer Lab (AID 2284032). In a few lines:
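Value is trapezoidal AUC over recordings on days 5, 7, 9 and 12 of the well-mean fraction of spikes falling in single-electrode bursts; rat cortical cultures exposed continuously from plating, treatment renewed DIV 5 and 9, fitted downward against DMSO.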

Test [3] can be described thus: CCTE_Shafer_MEA_dev_burst_rate: CCTE's Neural Network Formation Assay for Burst Rate, Shafer Lab (AID 2284042). The method in brief: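 Cells plated, treated day 0; recorded DIV 5, 7, 9, 12; fed and re-treated DIV 5, 9. Endpoint: bursts per recording time, active-electrode well mean, trapezoidal AUC, fitted in decreasing direction against DMSO baseline.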
The nature of test [4]: CCTE_Shafer_MEA_dev_bursting_electrodes_number: CCTE's Neural Network Formation Assay for Number of Bursting Electrodes, Shafer Lab (AID 2284043; active = hit-call score of the fitted dose curve at least 0.9, where 1 is the maximum). In a few lines:
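Rat cortical primary neurons, 48-well MEA, 16 electrodes/well; dosing DIV 0–12, re-dosed with full media change DIV 5, 9. Recordings DIV 5/7/9/12, AxIS adaptive spike detector; bursting electrode = ≥1 burst/2 min. AUC across days; loss of signal vs DMSO.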

Test [5] in a line: CCTE_Shafer_MEA_dev_per_burst_interspike_interval: CCTE's Neural Network Formation Assay for Burst Interspike Interval, Shafer Lab (AID 2284044). In a few lines: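 Neurons from rat cortex plated onto PEI-coated MEA wells with laminin […] at 1.5 x 10^5 cells/well, then treated from day 0. Media and compound fully replaced on DIV 5 and 9. Extracellular spontaneous firing recorded four times; interspike interval per burst summarised as AUC.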

Test [6] is described as follows: CCTE_Shafer_MEA_dev_burst_duration_mean: CCTE's Neural Network Formation Assay for Mean Burst Duration, Shafer Lab (AID 2284045). The method in brief: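 Rat cortical cultures, 1.5 x 10^5 cells/well with laminin drop; continuous dosing days 0–12, media plus treatment refreshed DIV 5, 9. AxIS adaptive spike detection; mean single-electrode burst duration, AUC over four recordings, negative direction vs DMSO.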

The nature of test [7]: CCTE_Shafer_MEA_dev_interburst_interval_mean: CCTE's Neural Network Formation Assay for Mean Interburst Interval, Shafer Lab (AID 2284046).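 Note: well-mean interburst interval of bursting electrodes as AUC over four recording days; curve fitted for decrease in interburst interval relative to DMSO.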 The method in brief:
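Developing rat cortical networks on 48-well MEAs receive compound from the day of plating. Burst intervals from each active electrode are averaged per well, and AUC over the recording days is fitted in the negative direction against DMSO.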

A short description of test [8]: CCTE_Shafer_MEA_dev_inter_network_spike_interval_mean: CCTE's Neural Network Formation Assay for Mean Inter-network Spike Interval, Shafer Lab (AID 2284047). In a few lines:
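Rat cortical cultures, 1.5 x 10^5 cells/well on 48-well MEA plates; continuous exposure days 0–12, medium and compound refreshed DIV 5, 9. Mean time between consecutive network-spike peaks; AUC across DIV 5/7/9/12; DMSO baseline, negative fitting direction.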

Test [9] can be described thus: CCTE_Shafer_MEA_dev_network_spike_peak: CCTE's Neural Network Formation Assay for Mean Number of Electrodes in Network Spike, Shafer Lab (AID 2284049). In a few lines:
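Network-spike peak electrode count from recordings on days 5, 7, 9 and 12 was combined as trapezoidal area under the curve. Rat cortical cultures were treated continuously from plating, with compound renewed at each feed (DIV 5, 9); fits versus DMSO.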

Test [10] can be described thus: CCTE_Shafer_MEA_dev_spike_duration_mean: CCTE's Neural Network Formation Assay for Mean Spike Duration, Shafer Lab (AID 2284051).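 Note: mean network spike duration pooled as area under curve over DIV 5 to 12 recordings.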 In a few lines:
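Readout is the average length of network spikes, clustered firing across electrodes, summed over DIV 5, 7, 9 and 12 as area under the curve. Neurons from rat cortex developed networks on MEA plates under continuous 12-day exposure.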

Test [11] can be described thus: CCTE_Shafer_MEA_dev_network_spike_duration_std: CCTE's Neural Network Formation Assay for Standard Deviation of Network Spike Duration, Shafer Lab (AID 2284052).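 Note: area under curve of spike duration SD across recording days 5 to 12; hits are decreases in network spike duration SD versus DMSO vehicle.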 In a few lines:
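Read-out is the trapezoidal area-under-the-curve across recordings made on days 5, 7, 9 and 12, fitted in the negative direction against DMSO baseline. Neurons were primary rat cortical cells treated from day 0, with treatment renewed at each feed.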

Test [12] can be described thus: CCTE_Shafer_MEA_dev_per_network_spike_spike_number_mean: CCTE's Neural Network Formation Assay for Mean Number of Spikes in a Network Spike, Shafer Lab (AID 2284053). In a few lines:
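Continuous twelve-day exposure of developing rat cortical networks grown over 16 microelectrodes per well; spontaneous firing is captured at four time points, and the per-network-spike spike number is integrated over development by trapezoidal AUC.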

Test [13] is described as follows: CCTE_Shafer_MEA_dev_per_network_spike_spike_percent: CCTE's Neural Network Formation Assay for Percent of Spikes in a Network Spike, Shafer Lab (AID 2284054). The method in brief: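 Read-out: percent of spikes falling in a 0.05 s window at network-spike peak, from spontaneous MEA recordings on days 5, 7, 9 and 12; trapezoidal AUC; loss of signal versus DMSO. Rat cortical cultures, compound present throughout.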

Test [14] has as its target Estrogen receptor (Homo sapiens) (UniProt P03372). As to the kind of experiment: CCTE_Deisenroth_AIME_384WELL_LUC_Inactive: CCTE's 384-well Estrogen Receptor Transactivation Assay without AIME metabolic competence (ERTA luciferase; metabolism negative), Deisenroth Lab (AID 2284038; active = hit-call score of the fitted dose curve at least 0.9, where 1 is the maximum;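 note: VM7Luc4E2 breast cells given medium preincubated 2 h with S9-free microspheres; hits raise estrogen receptor luciferase signal so potencies reflect agonists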). The method in brief:
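Metabolism-negative mode: AIME lids stamped in alginate-water, no hepatic S9. 2 h chemical incubation → medium onto VM7Luc4E2 ERTA, 24 h. Readout luciferase luminescence; gain-of-signal fit vs 17beta-estradiol. Conc. 0.002 - 200 uM.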

A short description of test [15]: CCTE_Deisenroth_AIME_384WELL_CTox_Inactive: Cytotoxicity Assessment (CTOX) in CCTE's 384-well Estrogen Receptor Transactivation Assay without AIME metabolic competence (metabolism negative), Deisenroth Lab (AID 2284039; active = hit-call score of the fitted dose curve at least 0.9, where 1 is the maximum;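 note: cell viability via live-cell protease substrate cleaved to fluorescent probe; cells exposed 24 h to medium preincubated 2 h with alginate-water beads without S9; loss of fluorescence signal means loss of viability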). The method in brief: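 Metabolism-negative arm: chemicals (10-point, 0.002 - 200 uM) preincubated 2 h with alginate-water lids, medium moved onto VM7Luc4E2 cells for 24 h. Fluorescent live-cell protease readout; bidirectional curve fit.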

Test [16] has as its target Estrogen receptor (Homo sapiens) (UniProt P03372). As to the kind of experiment: CCTE_Deisenroth_AIME_384WELL_LUC_Shift: CCTE's 384-well Estrogen Receptor Transactivation Assay with AIME metabolic competence data shift (ERTA luciferase; difference in metabolism positive and negative), Deisenroth Lab (AID 2284041).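 Note: shift is response with S9 minus without S9 so positive means metabolism raised ER signal.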 The method in brief: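 Chemicals (0.002–200 uM, 10 points) pre-incubated 2 h with alginate-encapsulated induced male Sprague Dawley rat liver S9 or S9-free, then medium applied 24 h to VM7Luc4E2 cells; luciferase. Endpoint is per-concentration difference, S9-positive minus negative.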

The next test relates to DIO2 (gene 1734). As to the kind of experiment: CCTE_GLTED_hDIO2: CCTE's human Deiodinase 2 (DIO2) Inhibition Assay, Great Lakes Toxicology and Ecology Division (GLTED) Lab (AID 2284050; active = hit-call score of the fitted dose curve at least 0.9, where 1 is the maximum). In a few lines: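 Triplicate cell-free incubations (3 h) of human DIO2 with chemical preceded colorimetric Sandell-Kolthoff quantitation of liberated iodide; DMSO served as negative control for curve fitting.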

The subject of another test is DIO3 (gene 1735). As to the kind of experiment: CCTE_GLTED_hDIO3: CCTE's human Deiodinase 3 (DIO3) Inhibition Assay, Great Lakes Toxicology and Ecology Division (GLTED) Lab (AID 2284055; active = hit-call score of the fitted dose curve at least 0.9, where 1 is the maximum;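 note: potency is for inhibition seen as loss of released iodide signal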). The method in brief:
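Steps: incubate adenovirus-produced hDIO3 with chemical for 3 hours; detect freed iodide via cerium-arsenic Sandell-Kolthoff colorimetry; compare with DMSO baseline.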

Estrogen receptor (Homo sapiens), sequence (P03372 whole entry, looked up): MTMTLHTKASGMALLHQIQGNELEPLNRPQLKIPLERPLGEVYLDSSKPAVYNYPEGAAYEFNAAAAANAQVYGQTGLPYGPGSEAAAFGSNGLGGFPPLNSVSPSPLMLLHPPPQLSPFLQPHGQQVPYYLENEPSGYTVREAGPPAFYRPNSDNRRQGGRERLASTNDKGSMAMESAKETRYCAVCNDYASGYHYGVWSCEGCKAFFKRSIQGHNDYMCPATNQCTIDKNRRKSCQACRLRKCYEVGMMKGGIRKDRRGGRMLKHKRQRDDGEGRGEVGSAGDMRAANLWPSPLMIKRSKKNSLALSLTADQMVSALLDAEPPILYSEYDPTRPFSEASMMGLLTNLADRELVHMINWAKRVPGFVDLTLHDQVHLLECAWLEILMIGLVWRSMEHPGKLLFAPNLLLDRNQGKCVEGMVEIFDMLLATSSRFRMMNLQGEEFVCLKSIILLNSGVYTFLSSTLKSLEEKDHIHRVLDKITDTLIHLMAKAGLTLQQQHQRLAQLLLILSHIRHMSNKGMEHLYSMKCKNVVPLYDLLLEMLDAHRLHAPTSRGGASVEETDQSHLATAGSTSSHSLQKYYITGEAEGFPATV

With `N[C@@H](CCC(=O)O)C(=O)O`, the molecule was called inactive in test [1], in test [2], in test [3], in test [4], in [5] and in test [6]. Moreover, the molecule was classed as inactive in [7], in test [8], in [9], in test [10], in test [11] and in test [12]. In [13], the outcome was inactive.
On to `C1CCCNCC1`, for which the call in test [14], in test [15] and in test [16] was inactive.
For `CCCCOCCOCCO`, the outcome in [14], in test [15] and in [16] was inactive.
Consider `O=C1OC2(c3ccc(O)cc3Oc3cc(O)ccc32)c2ccccc21`, for which the outcome in [14] and in test [16] was inactive.
Take `CCC(=O)OC(C)(C)C1CC=C(C)CC1` (stereo unspecified): the molecule was called inactive in test [14] and in [16].
On to `CCCCCCCCOC(=O)c1ccc(O)cc1`, for which the AC50 is 39.7 µM (active) in [14], 36.3 µM (active) in [16], 92.9 µM (active) in the test on DIO2 (gene 1734) and 30.7 µM (active) with DIO3 (gene 1735).
As for `COc1ccc2[nH]cc(CCNC(C)=O)c2c1`, the outcome in test [14] and in test [16] was inactive.
Consider `[Na+]`, for which the molecule was called inactive in test [14] and in [16].
Consider `CC(=O)c1ccc2ccccc2c1`, for which the call in test [14] and in [16] was inactive.
Turning to `CC(=O)C1=C(C)[C@@H]2C[C@@]3(C1)[C@H](C)CC[C@H]3C2(C)C`, the AC50 in test [14] was 0.000263 µM (active); in [16], 0.000848 µM (active).
Take `CCCCCCCCCCCCOCCOS(=O)(=O)O`: the AC50 in test [15] is 107 µM (active). The outcome in test [16] was inactive.
On to `CC(C)(C)C1CCC(O)CC1` (stereo unspecified), for which the molecule was called inactive in [14] and in test [16].
Regarding `CCCCC/C=C\C=C\C(=O)OCC`, the AC50 is 44.2 µM (active) in the test on DIO2 (gene 1734) and 26.6 µM (active) in the test on DIO3 (gene 1735).
With `CCCC1CCC(=O)CC1`, the molecule was called inactive in test [14] and in [16].
Turning to `C#C[C@]1(O)CC[C@H]2[C@@H]3CCc4cc(O)ccc4[C@H]3CC[C@@]21C`, the AC50 in test [15] was 93.7 µM (active).
For the molecule `CCCO`, the molecule was classed as inactive in [14] and in test [16].
As to `CCCCOCCOCCOCCO`, the call in [14] and in [16] was inactive.
Regarding `C=C(C)C(=O)OCCC(C)OC(=O)C(=C)C` (stereo unspecified), the AC50 in the test with DIO2 (gene 1734) is 49.6 µM (active); in the test with DIO3 (gene 1735) it was 36.9 µM (active).
On to `[O-]/[N+](=N\O)c1ccccc1`, for which the AC50 is 59 µM (active) in test [14] and 81 µM (active) in test [16].
As for `CCC(C)COC(=O)CC(C)C` (stereo unspecified), the call in test [14] and in test [16] was inactive.
As for `CC(=O)Oc1c(C)c(C)c2c(c1C)CC[C@@](C)(CCC[C@H](C)CCC[C@H](C)CCCC(C)C)O2`, the result in test [14] and in [16] was inactive.
Take `O=C(c1ccc(OCCN2CCCCC2)cc1)c1c(-c2ccc(O)cc2)sc2cc(O)ccc12`: the AC50 with DIO2 (gene 1734) was 99.1 µM (active).
On to `O=C(OCc1ccccc1)c1ccccc1O`, for which the AC50 in test [14] is 46.4 µM (active); in test [16], 37.2 µM (active).
`CCCC[N+](C)(CCCC)CCCC`: the molecule was classed as inactive in [15] and in test [16].
